# ChEMBL document CHEMBL3988442, “University of Dundee, Small-Polar-MMV Screening Library” (2021)
# Screen size: about 69,000 compounds; about 1,000 (1.4%) showed an effect of 50% or more. This excerpt belongs to a sample that is enriched for strong results.
# System: Leishmania donovani
# Assay: Leishmania intramacrophage assay
# Type: functional, organism-based
# Design: scale not given: in the data most compounds retested in dose-response had high values
compound,measurement,setting,value
Cc1cccc(SC2CCN(C(=O)CCCn3cnnn3)CC2)c1,Percent Effect,"30.3 µM, […]",53.34%
CC(=O)NCCCC(=O)N1CCC(Sc2cccc(C)c2)CC1,Percent Effect,"30.3 µM, […]",42.91%
CCOCC(=O)N1CSCC1C(=O)N(C)Cc1ccco1 (configuration not stated),Percent Effect,30 µM,13.38%
Cc1nc(N2CC[C@@H](c3ccc4ccccc4c3)[C@H](O)C2)no1,Percent Effect,"30.3 µM, […]",18.28%
CCCc1nc(N2CC[C@@H](c3ccc4c(c3)OCO4)[C@H](O)C2)no1,Percent Effect,"30.3 µM, […]",11.09%
CCCc1nc(N2CC[C@@H](c3ccc4ccccc4c3)[C@H](O)C2)no1,Percent Effect,"30.3 µM, […]",50.36%
Cc1cc(N2CCc3c(nc(C(C)C)n3C)C2)nc(N)n1,Percent Effect,"30.3 µM, […]",17.43%
Cc1nc(C)n(CC2CCCN(CC(=O)Nc3ccncc3)C2)n1 (configuration not stated),Percent Effect,30 µM,29.85%
Cc1nc(C)n(CC2CCCCN2CC(=O)Nc2ccncc2)n1 (configuration not stated),Percent Effect,"30 µM, 30.03 µM",-8.014%
Cc1nc(C)n(CC2CCCN2CC(=O)Nc2ccncc2)n1 (configuration not stated),Percent Effect,"30.3 µM, […]",50.98%
Cc1nc(C)n(CC2CCCN(CC(=O)Nc3cccnc3)C2)n1 (configuration not stated),Percent Effect,"30.3 µM, […]",59.36%
Cc1nc(C)n(CC2CN(CC(=O)Nc3cccnc3)CCO2)n1 (configuration not stated),Percent Effect,"30 µM, 30.03 µM",31.54%
Cc1nc(C)n(CC2CCCN2CC(=O)Nc2cccnc2)n1 (configuration not stated),Percent Effect,"30.3 µM, […]",2.659%
Cc1nc(CN(C)C2CCCN(Cc3noc(C4CC4)n3)C2)oc1C (configuration not stated),Percent Effect,30 µM,-8.721%
OCc1ccc(-c2nccn2CCc2nc3c(s2)CCCC3)o1,Percent Effect,"30.3 µM, […]",-3.192%
O=C(NCCc1ccn(-c2ccc(F)cc2)n1)C1CCCOC1 (configuration not stated),Percent Effect,"30.3 µM, […]",11.22%
CC(NC(=O)CN(C)C(C)C)c1ccc(Oc2cccnc2)c(F)c1 (configuration not stated),Percent Effect,"30.3 µM, […]",51.39%
CC(NC(=O)N(C)C1CC1)c1ccc(Oc2cccnc2)c(F)c1 (configuration not stated),Percent Effect,"30.3 µM, […]",4.744%
CCN(CC)C(=O)NC(C)c1ccc(Oc2cccnc2)c(F)c1 (configuration not stated),Percent Effect,"30.3 µM, […]",-9.456%
C=C(C)COc1cccc(C(=O)N(CC)Cc2noc(C)n2)c1,Percent Effect,"30.3 µM, […]",17.93%
Cc1nc[nH]c1CN(Cc1ccccc1F)C1CC(C)(C)NC(C)(C)C1.O=C(O)CC(O)(CC(=O)O)C(=O)O,Percent Effect,"30.3 µM, […]",53.75%
Cc1nc[nH]c1CN(Cc1ccccc1)C1CC(C)(C)NC(C)(C)C1.O=C(O)CC(O)(CC(=O)O)C(=O)O,Percent Effect,"30.3 µM, […]",45.23%
Cc1cc2c(N)nc(=O)n(CC(=O)Nc3ccccc3)c2s1,Percent Effect,"30.3 µM, […]",6.295%
COc1cccc(NC(=O)Cn2c(=O)nc(N)c3cc(C)sc32)c1,Percent Effect,"30.3 µM, […]",12.79%
Cc1cc2c(N)nc(=O)n(CC(=O)Nc3cccc(Cl)c3)c2s1,Percent Effect,"30.3 µM, […]",52.64%
Cc1nc(CN2CCN(C(=O)NC(C)Cn3ccnc3)CC2)cs1 (configuration not stated),Percent Effect,30 µM,14.72%
CNC(=O)C1CCN(CC(=O)Nc2cc(C(C)C)no2)CC1,Percent Effect,30 µM,21.46%
CS(=O)(=O)NCc1noc2c1CN(C(=O)C1CCC1)CC2,Percent Effect,"30.3 µM, […]",11.5%
CCN1CC(CN(C)Cc2nc(-c3ccc(C)o3)oc2C)CC1=O (configuration not stated),Percent Effect,"30.3 µM, […]",59.94%
CCN1CC(CN(C)Cc2nc(-c3ccoc3)oc2C)CC1=O (configuration not stated),Percent Effect,"30.3 µM, […]",-10.15%
CCN1CC(CN(C)Cc2nc(-c3ccc(F)cc3)oc2C)CC1=O (configuration not stated),Percent Effect,"30.3 µM, […]",13.51%
CN(C)C(=O)C1(c2cnccn2)CCCN1C(=O)Cc1ccsc1 (configuration not stated),Percent Effect,"30.3 µM, […]",25.36%
CCn1c(C)nc2cc(NC(=O)CC3CCN(S(C)(=O)=O)CC3)ccc21,Percent Effect,"30.3 µM, […]",32.47%
CCN1Cc2c(C(=O)NC)ncn2-c2ccccc2S1(=O)=O,Percent Effect,"30.3 µM, […]",2.291%
CNC(=O)c1ncn2c1CN(CCC(C)C)S(=O)(=O)c1ccccc1-2,Percent Effect,"30.3 µM, […]",54.17%
CC(C)CCN1Cc2c(C(=O)O)ncn2-c2ccccc2S1(=O)=O,Percent Effect,"30 µM, 30.03 µM",-20.47%
COc1ccc(CNC(=O)c2ccoc2CN2CCNC(=O)C2)cc1,Percent Effect,"30.3 µM, […]",-8.396%
CC(C)N(C)Cc1cn2c(n1)CN(C(=O)c1ccc[nH]1)CC2,Percent Effect,"30.3 µM, […]",13.65%
Cc1cc(-c2cnc(C(C)C)nc2CN(C)C(=O)c2ccccn2)on1,Percent Effect,"30.3 µM, […]",10.54%
CC(C)N(C)CCCNC(=O)c1cnn(C(C)(C)C)c1C(F)(F)F,Percent Effect,"30.3 µM, […]",10.25%
CC(N)C(=O)N1CCC(Oc2cccc(C(F)(F)F)c2)CC1 (configuration not stated),Percent Effect,"30.3 µM, […]",75.62%
OC1(CN2CCC(Oc3cccc(C(F)(F)F)c3)CC2)CNCCOC1 (configuration not stated),Percent Effect,"30.3 µM, […]",78.32%
OC1(CN2CCC(Oc3cccc(C(F)(F)F)c3)CC2)CCNC1 (configuration not stated),Percent Effect,"30.3 µM, […]",100.3%
Nc1cc(C(=O)N2CCC(Oc3cccc(C(F)(F)F)c3)CC2)ccn1,Percent Effect,"30.3 µM, […]",3.315%
FC(F)(F)c1cccc(OC2CCN(Cc3ccccn3)CC2)c1,Percent Effect,"30.3 µM, […]",-24.32%
OC1(CNCCN2CCc3ccccc32)CNCCOC1 (configuration not stated),Percent Effect,"30.3 µM, […]",12.43%
FC(F)(F)c1cccc(OC2CCN(Cc3ncc[nH]3)CC2)c1,Percent Effect,"30.3 µM, […]",17.17%
OC1(CN2CCCC2)COCCN(c2cc(C(F)(F)F)ccn2)C1 (configuration not stated),Percent Effect,"30.3 µM, […]",29.85%
OC1(CN2CCN(c3cccc(C(F)(F)F)c3)CC2)CNCCOC1 (configuration not stated),Percent Effect,"30.3 µM, […]",51.12%
O=C(c1ccncc1)N1CCC(Oc2cccc(C(F)(F)F)c2)CC1,Percent Effect,"30.3 µM, […]",7.291%
FC(F)(F)c1cccc(OC2CCN(Cc3c[nH]cn3)CC2)c1,Percent Effect,"30.3 µM, […]",0.2013%
OC1(CN2CCC(Oc3cccnc3)CC2)CNCCOC1 (configuration not stated),Percent Effect,"30.3 µM, […]",-1.613%
